In PubChem BioAssay AID431 (Sanford-Burnham Center for Chemical Genomics, 2006):
In all, about 63,000 compounds went through this assay and about 1,100 (1.7%) were called active. The sample holds actives, similar compounds and a random draw of the others, so the mix is not that of the screen. Results with a measured potency or affinity are listed apart. Unmarked numbers belong to inactive results.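 How the source made its calls: active means compounds whose percent cytotoxicity in the single-dose primary screen, scaled between solvent and toxic-drug controls, exceeds 50; inactive means the rest.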

Assay: viability loss of HPDE-C7K cells – cell-based, fluorescence, HTS, primary screen (AID 431);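 further: 0% = DMSO solvent wells and 100% = doxorubicin-treated wells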
Conditions: HPDE-C7K KRASV12 cells, Alamar Blue viability, 48 h; at 10 µM; active compounds read high

Question: With `Cc1ccc2c(c1)[nH]c1c(N3CCN(Cc4ccc5c(c4)OCO5)CC3)ncnc12` as the compound, how does the cytotoxicity read?
Answer: Its cytotoxicity is 9.5%.

Question: For `Cc1ccc(C)c(Oc2nnnn2-c2ccccc2)c1`, which cytotoxicity is on record?
Answer: The cytotoxicity was -2.3%.

Question: With `O=C(Nc1nc2c(s1)C(=O)CCC2)c1ccccc1` as the compound, how does the cytotoxicity read?
Answer: Its cytotoxicity is -6.7%.

Question: For `Cc1ccc(-c2noc(CCC(=O)N3CCCC3)n2)cc1`, which cytotoxicity is on record?
Answer: The cytotoxicity was -6.9%.

Question: For `CCC(NC(=O)Nc1nccs1)(C(F)(F)F)C(F)(F)F`, which cytotoxicity is on record?
Answer: Its cytotoxicity is -11.8%.

Question: Which cytotoxicity does the source give for `Cc1nnc2n1NC(c1ccc(Cl)cc1)C(C(=O)N1CCC(C)CC1)S2` (stereo unspecified) here?
Answer: The cytotoxicity was -14.7%.

Question: For `O=C1c2ccccc2S(=O)(=O)N1Cc1nc2ccccc2s1`, which cytotoxicity is on record?
Answer: The cytotoxicity was 3.2%.

Question: With `Cc1nonc1NC(=O)CSc1nc2cc(Cl)ccc2c2c1CCCC2` as the compound, how does the cytotoxicity read?
Answer: Its cytotoxicity is 36.2%.

Question: With `NC1=NC(c2ccccc2Cl)n2c(nc3ccccc32)N1` (stereo unspecified) as the compound, how does the cytotoxicity read?
Answer: Its cytotoxicity is 0.6%.

Question: For `COC(=O)/C=C/S(=O)(=O)c1ccc(NC(C)=O)cc1`, which cytotoxicity is on record?
Answer: Its cytotoxicity is 58.8% (active).

Question: For `COCCSc1ccccc1C(=O)Nc1nnc(C)s1`, which cytotoxicity is on record?
Answer: Its cytotoxicity is -9%.

Question: For `CCCSc1nnc(Sc2nnnn2-c2ccccc2)s1`, which cytotoxicity is on record?
Answer: Its cytotoxicity is 88.2% (active).

Question: With `COc1ccc(-c2nnc(SCCc3ccccc3)n2N)cc1` as the compound, how does the cytotoxicity read?
Answer: Its cytotoxicity is 4.3%.

Question: With `c1cncc(Nc2nc(-c3ccncc3)cs2)c1` as the compound, how does the cytotoxicity read?
Answer: The cytotoxicity was 4.9%.

Question: Which cytotoxicity does the source give for `NC(=O)CSc1nc2ccccc2n1-c1ccccc1` here?
Answer: Its cytotoxicity is 8.7%.

Question: Which cytotoxicity does the source give for `CCN(CC)C(=O)Oc1ccc2c(=O)c(-c3ccc(OC)cc3)c(C)oc2c1` here?
Answer: Its cytotoxicity is 4.7%.

Question: For `O=C(CN1C(=O)C2C3C=CC(C3)C2C1=O)N1CC(=O)N(CCc2ccccc2)C(=O)C1` (stereo unspecified), which cytotoxicity is on record?
Answer: Its cytotoxicity is -4.4%.

Question: With `COc1cccc(C(O)c2cnc(C(C)C)n2C)c1OC` (stereo unspecified) as the compound, how does the cytotoxicity read?
Answer: The cytotoxicity was 10.6%.

Question: For `CCOC(=O)c1ccc(NC(=O)CCC(=O)OC)cc1`, which cytotoxicity is on record?
Answer: The cytotoxicity was 0%.

Question: With `COC(=O)c1cccc(NC(=O)CSc2nnc(COc3ccccc3)n2C)c1` as the compound, how does the cytotoxicity read?
Answer: The cytotoxicity was 8.3%.

Question: Which cytotoxicity does the source give for `N#C/C(Cn1c[n+](NC(=O)Nc2ccccc2)cn1)=N/O` here?
Answer: The cytotoxicity was -6.9%.

Question: With `COc1ccc(C2C3=C(CCCC3=O)Nc3nc(C(F)(F)F)nn32)cc1OC` (stereo unspecified) as the compound, how does the cytotoxicity read?
Answer: Its cytotoxicity is -12.5%.

Question: Which cytotoxicity does the source give for `O=C1N(CN2CCN(c3cccc(Cl)c3)CC2)c2ccccc2C12OCCCO2` here?
Answer: The cytotoxicity was 0%.

Question: With `COc1cccc2sc(Nc3nnc(-c4cccs4)o3)nc12` as the compound, how does the cytotoxicity read?
Answer: The cytotoxicity was 59.6% (active).

Question: With `CC1(C)Cc2ccccc2-c2nc(NCCO)n(-c3ccccc3)c(=O)c21` as the compound, how does the cytotoxicity read?
Answer: The cytotoxicity was -9.1%.

Question: With `O=C(Nc1ccccn1)c1ccc2ccccc2n1` as the compound, how does the cytotoxicity read?
Answer: The cytotoxicity was -3.6%.

Question: With `COc1cc2ccccc2cc1C(=O)Nc1ccc(N2CCN(C)CC2)cc1` as the compound, how does the cytotoxicity read?
Answer: Its cytotoxicity is 65.5% (active).

Question: With `Cc1ccc(SC/C(O)=C(\C#N)c2nc3ccccc3s2)cc1` as the compound, how does the cytotoxicity read?
Answer: Its cytotoxicity is 79.7% (active).

Question: Which cytotoxicity does the source give for `Cn1c(-c2ccc(F)cc2)cnc1SCC(=O)N1CCCCC1` here?
Answer: The cytotoxicity was -5.4%.

Question: Which cytotoxicity does the source give for `COc1ccc(CCNC(=O)CSc2nnc(-c3cccc(C)c3)o2)cc1OC` here?
Answer: The cytotoxicity was -3.4%.

Question: For `CCC(=O)N1c2ccccc2NC2=C(C(=O)CC(c3ccco3)C2)C1c1ccco1` (stereo unspecified), which cytotoxicity is on record?
Answer: The cytotoxicity was 7.6%.

Question: For `CCOC(=O)c1ccc(Oc2nc(NC)nc(SC)n2)cc1`, which cytotoxicity is on record?
Answer: Its cytotoxicity is -5.1%.

Question: With `CCn1c(SCC(=O)N2CCc3ccccc32)nnc1-c1ccncc1` as the compound, how does the cytotoxicity read?
Answer: Its cytotoxicity is -9.5%.

Question: Which cytotoxicity does the source give for `Cn1nnnc1SCCNCc1cccc2ccccc12` here?
Answer: Its cytotoxicity is -3%.

Question: Which cytotoxicity does the source give for `Cc1cc(NCCCN2CCOCC2)n2ncc(-c3ccc(Cl)cc3)c2n1` here?
Answer: Its cytotoxicity is 23.7%.

Question: For `Cc1ccc(-c2nc3ccccc3o2)cc1NC(=O)c1ccc2c(c1)OCO2`, which cytotoxicity is on record?
Answer: The cytotoxicity was -8.2%.

Question: Which cytotoxicity does the source give for `O=C(Oc1ccc2c(c1)OCO2)c1ccncc1` here?
Answer: The cytotoxicity was 12.7%.

Question: With `Cc1nc(N)c(C#N)c(-c2ccccc2)c1C` as the compound, how does the cytotoxicity read?
Answer: The cytotoxicity was 18.7%.

Question: For `CC1=C(C(=O)OC(C)C)C(c2cccs2)N2C(=O)CCSC2=N1` (stereo unspecified), which cytotoxicity is on record?
Answer: Its cytotoxicity is 10.1%.

Question: With `CC1CCCCC1NC(=O)CN1CCN(Cc2ccccc2Cl)C1=O` (stereo unspecified) as the compound, how does the cytotoxicity read?
Answer: The cytotoxicity was -7.1%.

Question: With `COC(=O)COc1ccc(S(=O)(=O)NCCC2=CCCCC2)cc1` as the compound, how does the cytotoxicity read?
Answer: The cytotoxicity was -11.9%.

Question: For `COc1ccc(C(=O)CSc2nnc(-c3ccccc3)o2)cc1`, which cytotoxicity is on record?
Answer: The cytotoxicity was -6.4%.

Question: For `COc1ccc(C2c3c(-c4cc(Cl)c(C)cc4O)n[nH]c3C(=O)N2Cc2cccnc2)cc1OC` (stereo unspecified), which cytotoxicity is on record?
Answer: Its cytotoxicity is 14.2%.

Question: For `CCOC(=O)C1=C(C)NC(=O)NC1c1cn(-c2ccccc2)nc1-c1cccs1` (stereo unspecified), which cytotoxicity is on record?
Answer: Its cytotoxicity is 23.8%.

Question: For `CC(=O)Nc1ccc(NC(=O)Oc2ccccc2)cc1`, which cytotoxicity is on record?
Answer: The cytotoxicity was -2.5%.

Question: With `Cc1cc(C)c2nc(SCC#N)cc(C)c2c1` as the compound, how does the cytotoxicity read?
Answer: Its cytotoxicity is 15.7%.

Question: Which cytotoxicity does the source give for `O=C(c1ccc(Cn2cc(Cl)cn2)o1)N1CCN(Cc2ccc3c(c2)OCO3)CC1` here?
Answer: The cytotoxicity was 12%.

Question: With `Cc1cccc(COc2ccc(/C(O)=C3\C(=O)C(=O)N(CCN(C)C)C3c3ccncc3)cc2)c1` (stereo unspecified) as the compound, how does the cytotoxicity read?
Answer: Its cytotoxicity is 0.7%.

Question: With `CC(=O)Nc1ccc(NC(C)=O)s1` as the compound, how does the cytotoxicity read?
Answer: Its cytotoxicity is -16.5%.

Question: Which cytotoxicity does the source give for `COc1cccc(-c2nnc(NC(=O)c3ccc(S(=O)(=O)N(CC(C)C)CC(C)C)cc3)o2)c1` here?
Answer: Its cytotoxicity is 55.5% (active).

Question: For `Cc1nc(N)sc1-c1csc(Nc2ccccc2)n1`, which cytotoxicity is on record?
Answer: Its cytotoxicity is 49%.

Question: Which cytotoxicity does the source give for `COc1ccc(-n2c(SCCC#N)nnc2-c2cc(Cl)ccc2OC)cc1Cl` here?
Answer: The cytotoxicity was 54.3% (active).

Question: For `Cc1ccc(Cl)cc1N1CCN(C(=O)c2cn(C)c(=O)c3c2c2ccccc2n3C)CC1`, which cytotoxicity is on record?
Answer: Its cytotoxicity is 110% (active).

Question: For `OCCNCC(O)Cn1ccc2ccccc21` (stereo unspecified), which cytotoxicity is on record?
Answer: The cytotoxicity was -4.4%.

Question: With `O=C(Nc1ccc(N2CCN(C(=O)c3ccccc3)CC2)c(Cl)c1)c1ccco1` as the compound, how does the cytotoxicity read?
Answer: Its cytotoxicity is -11%.

Question: For `c1ccc2c(c1)[nH]c1c(N3CCC4(CC3)OCCO4)ncnc12`, which cytotoxicity is on record?
Answer: Its cytotoxicity is 23.3%.

Question: For `O=S1(=O)CCC(NCC2CCCO2)C1` (stereo unspecified), which cytotoxicity is on record?
Answer: Its cytotoxicity is 6.3%.

Question: Which cytotoxicity does the source give for `CCc1cc(-c2[nH]ncc2-c2ccc3c(c2)OCO3)c(O)cc1O` here?
Answer: The cytotoxicity was 64.9% (active).

Question: Which cytotoxicity does the source give for `COC(=O)c1cc(NC(=O)c2nccnc2C(=O)O)cc(C(=O)OC)c1` here?
Answer: Its cytotoxicity is -2.1%.

Question: For `CCCCCCOC(=O)C(C#N)c1nc2ccccc2nc1N1CCN(CC)CC1` (stereo unspecified), which cytotoxicity is on record?
Answer: The cytotoxicity was 5.9%.

Question: For `O=C(Nc1ccccc1)NC1(C(=O)NCCCN2CCOCC2)CCCCC1`, which cytotoxicity is on record?
Answer: Its cytotoxicity is 0.6%.
